Most compounds without a hit are left out; they make up all but 3.4% or so of the library.
GPR151 activ: activates the human receptor GPR151 | 650,000 tested, 1% active | PathHunter beta-arrestin GPR151 cells, luminescence | Q8TDV0 | activation, % at 11.2 µM; in the data active means activation above about 4.9%;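 further: 0% = median of compound wells and 100% = cells with positive control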
TEAD-YAP inh: TEAD-YAP interaction inhibition; HEK-TIYL cells, TEAD-Gal4/YAP UAS-luciferase luminescence; 640,000 tested, 1.4% active; inhibition, % at 9.12 µM; in the data active means inhibition above about 32%;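 further: 0% = median of test compound wells and 100% = reference inhibitor wells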
MITF inh: human MITF inhibition, primary screen | O75030 | AlphaScreen MITF homodimerization, bead proximity signal | inhibition, % at 2.6 µM | 650,000 tested, 0.91% active; in the data active means inhibition above about 50%;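 further: 0% = vehicle wells with protein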
Target sequence (O75030 whole entry, looked up): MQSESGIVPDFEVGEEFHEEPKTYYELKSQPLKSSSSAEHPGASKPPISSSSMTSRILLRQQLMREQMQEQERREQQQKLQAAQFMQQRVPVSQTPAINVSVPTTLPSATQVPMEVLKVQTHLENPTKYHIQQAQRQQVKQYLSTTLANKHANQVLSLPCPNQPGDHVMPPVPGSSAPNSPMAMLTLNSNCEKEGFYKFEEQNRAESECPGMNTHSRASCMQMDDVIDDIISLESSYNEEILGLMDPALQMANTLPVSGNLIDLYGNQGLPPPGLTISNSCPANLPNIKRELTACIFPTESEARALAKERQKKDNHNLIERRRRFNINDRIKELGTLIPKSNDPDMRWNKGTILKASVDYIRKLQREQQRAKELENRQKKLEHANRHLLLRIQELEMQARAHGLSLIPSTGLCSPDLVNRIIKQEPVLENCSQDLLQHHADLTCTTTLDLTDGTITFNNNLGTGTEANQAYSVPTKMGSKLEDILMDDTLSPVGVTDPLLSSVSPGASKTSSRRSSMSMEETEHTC
FBW7 act: activators of human E3 ligase FBW7; normalized activity (activation), % at 26.1 µM; Q969H0; 650,000 tested, 0.13% active; AID 1259310; AlphaScreen FBW7–phospho-cyclin E peptide binding, activator screen; in the data active means normalized activity above about 1.9%;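 further: purified mutant Fbw7 with reduced substrate affinity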
GPR151 conf act: confirmation of human GPR151 activators | activation, % at 11.2 µM | 6,700 tested, under 10 active | shares compounds with GPR151 activ | AID 1508609 | GPR151 PathHunter beta-arrestin cells, luminescence, 90 min; % of EA-reagent control over plate median;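 active means mean percent activation across replicates above the confirmation screen cutoff of 4.91%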
GPR119 ag: GPR119 activation, counter-screen for GPR151 activators; shares compounds with GPR151 activ; 6,700 tested, 0.3% active; GPR119 PathHunter beta-arrestin cells, luminescence, 90 min; 0 = compound-well median, 100 = enzyme-acceptor control; activation, % at 11.2 µM;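 active means mean percent activation in the counterscreen above 29.09%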;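 further: counterscreen on off-target GPR119 to flag nonselective hits from the GPR151 activator screen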
The depositor's hits bear a star; / = not tested or not shown.

SMILES	GPR151 activ	TEAD-YAP inh	MITF inh	FBW7 act	GPR151 conf act	GPR119 ag
O=C(NCCN1CCOCC1)c1ccc2c(c1)ncn2-c1ccc(F)cc1F	5.4*	-1.4	17.5	0.1	-0.9	-11.5
Cc1c(NC(=O)CSc2nnc(-c3cccs3)n2N)c(=O)n(-c2ccccc2)n1C	0.0	0.2	19.2	0.1	/	/
Cc1nnc(SCC(=O)Nc2sc3c(c2C#N)CCCCC3)s1	0.7	7.8	-5.0	0.0	/	/
COc1ccc(OC)c(CCNC(=O)Cn2cc3c(n2)CCCCC3)c1	-0.1	-4.5	11.4	0.0	/	/
CCOc1ccc2c(-c3cc4cc(Br)ccc4oc3=O)cc(=O)oc2c1	7.9*	-3.3	-2.8	0.4	-0.4	-11.9
C=CCn1cc(/C=c2/sc3n(c2=O)C(c2ccc(C(C)C)cc2)C(C(=O)OCC)=C(C)N=3)c2ccccc21 (centres undefined)	-0.9	-3.4	-12.9	-0.1	/	/
CC1(C)Cc2c(cnn2-c2ccc(Br)cc2)-c2nc3ccccc3nc21	0.1	-6.1	-5.2	0.0	/	/
O=C(Nc1nc(-c2ccccc2)cs1)c1ccccc1[N+](=O)[O-]	1.8	5.6	7.6	0.1	/	/
CN(C)CN1C(=O)S/C(=C/c2ccccc2F)C1=O	-2.2	-21.4	-0.3	0.2	/	/
CCC(C)(C)NC(=O)COc1ccc(-c2ccccc2)cc1	0.8	-16.9	2.1	0.1	/	/
CCC(=O)Nc1sc2c(c1C(N)=O)CCC2	-0.9	7.3	-9.1	-0.1	/	/
CCOc1ccc(-n2nc(C(=O)NCc3ccc(F)cc3)c3ccccc3c2=O)cc1	6.4*	-0.1	0.7	0.0	-0.4	0.8
Cn1c(SCC(=O)c2ccc(F)cc2)nnc1-c1cccc([N+](=O)[O-])c1	5.7*	12.9	4.9	-0.2	-0.3	-9.4
CN1C(=O)CC(Nc2ccc(N(C)C)cc2)C1=O (centres undefined)	7.3*	8.9	28.6	-0.2	-0.5	8.1
COc1ccc(-n2c(SCC(=O)Nc3ccc(N(C)C)cc3)nc3c(sc(=S)n3-c3ccccc3)c2=O)cc1OC	-0.5	-1.2	-16.1	-0.4	/	/
COc1ccc(C(=O)Nc2ccnn2C2CCN(Cc3cn(C)nc3C)CC2)cc1	5.6*	1.9	9.4	0.0	1.6	-14.5
CCc1ccc(OCCN2CCNCC2)cc1	-1.0	-3.5	9.3	-0.3	/	/
COc1ccc2c(c1)O[C@H](c1ccc3c(c1)OCO3)C(OC(=O)NCc1ccc3c(c1)OCO3)C2=O (some centres undefined)	10.1*	/	3.2	0.2	0.6	1.0
Cc1ccnc(SCc2cc(=O)c(OC(=O)c3cc(Cl)ccc3[N+](=O)[O-])co2)n1	14.0*	-1.7	2.0	-0.1	-1.0	-7.1
Cc1cc(C(=O)N(CC#N)CC#N)ccc1[N+](=O)[O-]	7.7*	-8.2	-5.8	0.4	0.4	5.5
CC(=O)c1cccc(NC(=O)CSc2nnc(-c3cc4ccccc4cc3O)n2C)c1	5.0*	11.7	-0.9	-0.2	0.1	-2.2
CCn1c(SCC(=O)c2ccccc2)nnc1C(C)C	12.7*	-15.0	-8.6	0.1	0.8	9.3
COC(=O)c1ccccc1OCCOc1ccccc1C(=O)OC	5.6*	-10.9	8.7	0.6	0.2	11.4
COc1ccc(C2CC(=O)C3=C(C2)Nc2ccccc2N(C(=O)C(F)(F)F)C3c2ccccc2)cc1 (centres undefined)	5.1*	4.8	-11.4	-0.2	1.3	2.7
O=C(Nc1ccc([N+](=O)[O-])cn1)C1CCCCC1	9.2*	-3.7	12.1	0.1	-0.6	-9.6
SMILES	GPR151 activ	TEAD-YAP inh	MITF inh	FBW7 act	GPR151 conf act	GPR119 ag
CC(C)c1nnc2n1CCN(C(=O)c1cc(=O)c3ccccc3o1)CC2	7.3*	-21.9	3.1	0.0	1.2	1.7
COc1ccc(CNCCC2CCC(=O)N2Cc2cc(F)cc(C(F)(F)F)c2)cc1 (centres undefined)	-1.5	0.7	-1.7	-0.3	/	/
Brc1cccc(OCCCCN2CCNCC2)c1	-0.1	0.2	48.3	-0.2	/	/
Cc1ccc(CC(CC(=O)O)C(=O)O)cc1 (centres undefined)	6.8*	-1.2	0.6	0.1	-0.9	-13.5
COc1cccc(-c2ccc(OCCCc3ccccn3)nc2)c1	5.8*	-39.8	5.9	-0.2	0.5	3.3
CN1CCC(N2C[C@@H]3C[C@@H](c4ccc(Cl)cc4)N4CCC[C@@]34C2=O)CC1	-1.1	4.4	2.1	-0.1	/	/
CCN1CNC(=S)N(c2ccc(F)c(Cl)c2)C1	6.0*	0.6	6.8	0.0	0.5	-7.1
COc1ccc(OC)c(CN2CCN(C(=O)c3cc(OC)c(OC)c(OC)c3)CC2)c1	0.5	16.5	35.5	-0.2	/	/
Cc1ccc(-n2ncc3c(N4CCCCC4)ncnc32)c(C)c1	1.5	-33.2	5.3	0.1	/	/
O=C(NCCc1ccccc1)C(=O)NCC1CCCN1S(=O)(=O)c1cccs1 (centres undefined)	7.3*	6.0	9.5	0.0	-0.9	-10.4
COCCn1nnnc1C(c1cc2ccc(OC)cc2[nH]c1=O)N1CCCC1 (centres undefined)	0.3	-6.8	9.6	-0.1	/	/
COc1ccc(-n2nc3c(c2NC(=O)CCC2CCCC2)CS(=O)(=O)C3)cc1	16.7*	-4.6	-3.1	-0.3	0.5	9.2
O=[N+]([O-])c1ccccc1/C=N/NS(=O)(=O)c1ccc(Cl)cc1	14.3*	-3.5	20.9	0.1	0.2	10.4
O=C(NCCO)C(=O)NCC1OCCCN1S(=O)(=O)c1ccc(Cl)cc1 (centres undefined)	0.9	-1.7	-0.8	-0.2	/	/
CC1=C(C(N)=O)C(c2ccc(O)cc2)n2nc(SCc3ccccc3F)nc2N1 (centres undefined)	0.0	-7.8	0.0	-0.3	/	/
CC(C)(C)c1ccc(OCC(N)=O)c(Br)c1	5.9*	-13.9	11.4	0.0	0.6	11.2
Cc1c(C(=O)Nc2ccccc2C(F)(F)F)sc2ncn(CC(=O)N3CCCC(C)C3)c(=O)c12 (centres undefined)	-1.5	7.3	10.6	0.5	/	/
C=CCNC(=O)c1ccccc1NC(=O)CN(c1cccc([N+](=O)[O-])c1)S(C)(=O)=O	12.9*	4.5	11.0	0.8	0.6	-5.9
Cc1nc2ccc(Cl)cn2c1C(=O)NN=C1CCCCC1	-0.3	11.3	-0.1	0.0	/	/
CCS(=O)(=O)n1nc(-c2ccccc2)nc1NCc1ccco1	12.1*	-9.6	-7.9	-0.1	-0.2	4.0
c1ccc(Nc2cc(Nc3ccc(N4CCOCC4)cc3)ncn2)cc1	1.5	-15.9	23.5	0.2	/	/
Cc1noc(C)c1-c1cc(NCCCN2CCCC2=O)ncn1	5.9*	-3.5	2.3	-0.1	-0.7	-6.6
O=C(Nc1ccc(S(=O)(=O)Nc2nccs2)cc1)c1ccc([N+](=O)[O-])cc1Cl	5.2*	-1.6	7.8	0.2	-0.2	-2.2
O=C(CSc1nc2ccccc2[nH]1)Nc1cccc(Cl)c1	5.1*	-7.5	3.5	-0.1	-0.4	-2.1
O=C(NC1CCCC1)c1ccc(N2CCC(NCCc3cn4ccsc4n3)CC2)cc1	-1.2	10.0	31.8	0.5	/	/
CCSc1nc2sccn2c(=O)c1C(=O)Nc1cc(C(C)(C)C)nn1C	5.0*	-4.2	5.8	-0.1	1.1	3.2
CCOC(=O)c1ccc(NC(=O)c2cn(CCC#N)nc2-c2ccc(F)cc2)cc1	-0.3	1.5	2.2	0.1	/	/
COC(=O)c1ccc(C2NC(=O)NC(O)(C(F)(F)F)C2C(=O)c2ccc(F)cc2)cc1 (centres undefined)	6.2*	-3.2	-7.3	0.0	0.6	1.6
